Source: PubChem BioAssay (NCI)
Compounds without any hit were thinned out: in the full panel of roughly 83,000, 20% have a hit.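 For each line, cells grew in 96-well plates with the test compound present at a single concentration for 48 hours.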 Unmarked numbers belong to inactive results. Activity calls are given as the source filed them.

The compounds below were run on BT-549 breast (assay: NCI-60 one-dose screen, 48 h (100 = growth as untreated, 0 = no growth, -100 = all killed)). Settings: 10 µM unless noted.
Experimental: Growth inhibition of the BT-549 human tumor cell line is measured as a screen for anti-cancer activity. Cells are grown in 96 well plates and exposed to the test compound for 48 hours. Compounds are tested at a single concentration, which is 10^-5 M for most compounds. The reported endpoint is percent growth (GI% or GIPRCNT), where numbers from 0 - 100% represent growth inhibition, and numbers from -100% - 0 represent cell death. For example, a value of 40 represents 60% growth inhibition. A value of 0 means no net growth occurred over the course of the experiment. A value of -40 indicates 40% of cells at the beginning of the experiment died by the end of the experiment. A value of -100 means all cells are dead at the end of the experiment.
NCI-60 Human Tumor Cell Lines Screen was performed using the standard one-dose NCI protocol, which is described in more detail at https://dtp.cancer.gov/discovery_development/nci-60/default.htm.
Compounds with GIPRCNT values below 10 were considered active. Activity score was based on GIPRCNT using the following formula: […]
Score is 0 for GIPRCNT values of 100 or above, 50 for GIPRCNT values of 0, and 100 for GIPRCNT values of -100.

Row | Structure (SMILES) | growth
1 | C=C1CC[C@@H]2[C@](C)(COC(C)=O)[C@H](OC(C)=O)CC[C@@]2(C)[C@@H]1CC(Nc1ccc(S(=O)(=O)NC(C)=O)cc1)C1=CCOC1=O (stereo not given in full) | -62.6% (active)
2 | Nn1c(=O)c(=O)[nH]c2c(cnn2-c2ccccc2)c1=O | 114%
3 | CSC(SC)=C(C#N)c1nc2ccccc2s1 | 13.1%
4 | CCOc1c(OC)cc2c(c1O)C(=O)N[C@@H]1[C@@H](O)[C@@H](O)[C@H](O)C[C@@H]21 | 99.6%
5 | COCCn1cc(-c2csc(-c3c[nH]c4ccc(Br)cc34)n2)c2cccnc21 | 22.6%
6 | CC(C)(C)n1cc(-c2ccnc(NCCNS(=O)(=O)c3ccc(O)cc3)c2)c(-c2cccc(O)c2)n1 | 93.6%
7 | COc1cc(C(=O)n2nc(N3CCOCC3)c3cc(-n4cccc4)ccc32)cc(OC)c1OC | 56.2%
8 | Nc1ccc(-c2csc(-n3[nH]c(=O)ccc3=O)n2)cc1 | 92%
9 | C=Cc1cnc(Nc2ccc(OC)cc2)nc1NCCCNC(=O)C1CCC1 | 26.4%
10 | CCN1CCN(CC(=O)Nc2nc3ccc(NCc4ccc(F)cc4)cc3s2)CC1 | 97.9%
11 | COC(=O)c1c2c(c(C)[n+]([O-])c1C)C(=O)C(NCc1ccc(OC)cc1)=CC2=O | 56%
12 | COc1ccc(C2=CC(c3cc(OC)c(OC)c(OC)c3)n3ncnc3N2)cc1 (stereo not given) | 4.42% (active)
13 | CC1C=CC(OC(=O)C(C)(O)CCC(O)(C(=O)OC2CC(O)C(C(C)C)CC2(C)O)C(C)C)(C(C)C)CC1 (stereo not given) | -81% [4.63 µM] (active)
14 | N#CSc1c[nH]c2cccc(/C=C/C(=O)/C=C(O)/C=C/c3cccc4[nH]cc(SC#N)c34)c12 | -23.7% (active)
15 | COc1ccc(/C=C/c2ccc3ccccc3n2)c(OC)c1 | 67.8%
16 | Ic1ccccc1I | 115%
17 | COc1cc(C(=O)c2c(-c3ccccc3)oc3c(OC)cccc23)cc(OC)c1OC | -5.83% (active)
18 | CCN(CC)c1ccc(/C=N/NC(=O)Cc2ccc(Nc3ccnc(C(F)(F)F)c3)cc2)c(O)c1 | 41.9%
19 | COc1cc2c(c(OC)c1OC)C(=O)CC(c1cccc(NC(=O)c3ccc(C#N)cc3)c1)O2 (stereo not given) | 43.7%
20 | FC(F)(F)Oc1cccc(-c2cnc3ccc(-c4ccncc4)nn23)c1 | 25.2%

Row | Structure (SMILES) | growth
21 | Cc1ccc(-c2csc(NC(=O)c3ccccc3CN3C(=O)c4ccccc4C3=O)n2)cc1 | 91.4%
22 | O=C1/C(=C\c2cccc3nccnc23)SC(=S)N1CCc1ccc(O)cc1 | 96%
23 | CC1(C)[C@@H](O[C@@H]2OC[C@@H](O[C@@H]3O[C@H](CO)[C@@H](O)[C@H](O)[C@H]3O[C@@H]3OC[C@@H](O)[C@H](O)[C@H]3O)[C@H](O)[C@H]2O[C@@H]2O[C@H](CO)[C@@H](O)[C@H](O)[C@H]2O)CC[C@]2(C)[C@H]3CC[C@]45OC[C@@]6(CC[C@](C)(C=O)C[C@H]64)[C@H](O)C[C@@]5(C)[C@]3(C)CC[C@@H]12 | -94% (active)
24 | CC1=C(C(=O)Nc2nc(-c3ccc(Cl)cc3)cs2)[C@H](c2ccc(O)cc2)NC(=O)N1 | 90.4%
25 | O=C(/C=C/c1ccc(Oc2ccc(Br)cc2)cc1)c1ccc(Br)cc1 | 110%
26 | Oc1c(CN2CCC(N3CCCCC3)CC2)cc(Cc2cc(CN3CCC(N4CCCCC4)CC3)c(O)c3ncccc23)c2cccnc12 | 27%
27 | COC(=O)CC[C@@H]1O[C@@H](c2ccc(F)cc2)[C@@H](O)[C@H]1O | 105%
28 | Cc1ccc(C(=O)Nc2cccc(C#Cc3cccc4[nH]nc(N)c34)c2)cc1C(F)(F)F | 86.6%
29 | O=C(NNC(=O)c1nc2cc(F)ccc2n2cccc12)c1cnccn1 | 66%
30 | COc1ccc(C[n+]2c3ccccc3n3c4ccc(N)cc4ccc32)c(OC)c1OC | 5.31% (active)
31 | CCCCC#Cc1c(I)n(C)c(=O)[nH]c1=O | -57.1% (active)
32 | CCN(CC)CCCOc1ccc2ncnc(Nc3ccc(Oc4cccc(C(F)(F)F)c4)c(Cl)c3)c2c1 | 81.4%
33 | Cc1ccc2nc(NC(=O)CSc3nc(-c4ccccc4)c(C#N)c4nnnn34)sc2c1 | 106%
34 | CN1CCN(c2ccc3nc4c(nc3c2C(F)(F)F)C(=O)c2ncccc2C4=O)CC1 | -97% (active)
35 | Cc1ccc(S(=O)(=O)Oc2ccc3sc4cccc(NCCN(C)C)c4c(=O)c3c2)cc1 | -88.6% (active)
36 | N=C(N)c1ccc(-c2ccc(-c3ccccc3)s2)cc1 | 90.6%
37 | O=C(Oc1ccc(CCl)cc1)c1ccccc1 | -97.9% (active)
38 | CS(=O)(=O)c1nnc(-c2ccccc2)s1 | 105%
39 | Cc1cc2c(cc1C)N(C(=O)CCl)CC(=O)N2 | 18.9%
40 | COc1ccc(-c2cc(-c3ccccc3)nc(N3CCN(CCNc4ccnc5cc(Cl)ccc45)CC3)n2)cc1 | 72.8%
